# Screens: PubChem BioAssay, National Center for Advancing Translational Sciences (NCATS)
# Pf growth 48h = Primary qHTS for delayed death inhibitors of the malarial parasite plastid, 48 hour incubation | AID 504832, 2011 | P. falciparum luciferase growth in erythrocytes, 48 h | 5.9% of 310,000 active | Potency, µM (doses to about 28.7 µM), for the others: at the highest dose activity change, negative = inhibition, actives largely listed as inhibitors; note: potency is the fitted concentration of half-maximal effect; % is set by controls: 0 for no effect and ±100 for the full control effect
#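 Read-out is firefly luciferase luminescence from an integrated reporter in P. falciparum, so falling signal marks reduced parasite growth. Infected erythrocytes were at 2% hematocrit and 0.1% parasitemia (final) in Albumax-supplemented RPMI 1640.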
# Shiga inhibitor = A qHTS for Small Molecule Inhibitors of Shiga Toxin; Vero cells, Shiga toxin protein synthesis inhibition reporter; inhibition, % at 38.7 µM; 9.2% of 290,000 active; AID 2315, 2010; in the data active = inhibition mostly above about 28%, no sharp cut-off; inactive = mostly below about 43%; note: 0% is about no effect
# Pf growth 96h = Primary qHTS for delayed death inhibitors of the malarial parasite plastid, 96 hour incubation; 6.9% of 320,000 active; P. falciparum luciferase reporter growth, 96 h; Potency, µM (series often up to 28.7 µM), for the others: top-dose activity change, negative = inhibition, usual class: inhibitors; AID 504834, 2011; note: potency is the fitted concentration of half-maximal effect; % is set by controls: 0 for no effect and ±100 for the full control effect
#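 Luminescence readout: decreased luciferase signal marks inhibited growth of reporter-expressing P. falciparum in infected red cells (2% hematocrit, 0.05% parasitemia final), exposed to compound two generations (96 h, 37 C, 5% CO2).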
# LmPK inhibitor = qHTS Assay for Inhibitors of Leishmania Mexicana Pyruvate Kinase (LmPK); Q27686; purified LmPK, Kinase-Glo ATP luminescence, 1 h; Potency, µM (titrated, usually from 57.5 µM), inactives show top-dose activity change, negative = inhibition, actives largely listed as inhibitors; 0.37% of 290,000 active; note: potency is the fitted concentration of half-maximal effect; % is set by controls: 0 for no effect and ±100 for the full control effect
# Target sequence (Q27686 whole entry, looked up): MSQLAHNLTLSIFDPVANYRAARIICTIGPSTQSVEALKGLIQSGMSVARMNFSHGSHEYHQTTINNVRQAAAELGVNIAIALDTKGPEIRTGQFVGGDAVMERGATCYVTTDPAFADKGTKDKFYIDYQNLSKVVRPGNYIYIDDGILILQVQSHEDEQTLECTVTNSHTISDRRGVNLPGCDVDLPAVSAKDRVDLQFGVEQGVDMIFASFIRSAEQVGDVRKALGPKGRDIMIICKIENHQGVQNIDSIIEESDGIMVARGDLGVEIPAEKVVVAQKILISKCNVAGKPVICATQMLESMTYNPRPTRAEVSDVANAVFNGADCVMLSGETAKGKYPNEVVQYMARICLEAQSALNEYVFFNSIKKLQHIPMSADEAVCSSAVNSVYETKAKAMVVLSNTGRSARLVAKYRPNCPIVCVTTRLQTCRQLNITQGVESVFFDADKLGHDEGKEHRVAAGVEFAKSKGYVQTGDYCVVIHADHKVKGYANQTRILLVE
#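 ATP generated from ADP (0.1 mM) and PEP (0.5 mM) by 0.1 nM LmPK over 1 h at room temperature (pH 7.2 imidazole buffer) was detected by coupled luciferase luminescence. Values were normalized to uninhibited and no-enzyme wells.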
# CHX counter = Cycloheximide Counterscreen for Small Molecule Inhibitors of Shiga Toxin. cell reporter, cycloheximide protein synthesis inhibition counterscreen. max response, %. 12% of 300,000 active. AID 2314, 2010; in the data active = max response mostly above about 13%, no sharp cut-off; inactive = mostly below about 14%; note: read at 38.3 µM for the half of the compounds with a filed dose; 0% is about no effect
# An asterisk follows results filed as active; i = inactive; ? = inconclusive; nt = no result given; [ ] = another dose, or the depositor's remark. Only some compounds are listed: those with a hit (about 22% of all), similar ones and a draw of the others. Unless noted, calls come from the whole dose curve; as a rule, active = well fitted inhibition curve with a large enough effect; inconclusive = small, poorly fitted or top-dose-only effect, or another doubt; inactive = no such curve, though single readings can be large or run the other way.
SMILES,Pf growth 48h,Shiga inhibitor,Pf growth 96h,LmPK inhibitor,CHX counter
O=C(COc1ccc(-c2nnco2)cc1)NCc1ccccc1Cl,-4%,1,?,-8%,0
O=C(Nc1ccc(Cc2ccncc2)cc1)c1ccco1,50%,81*,?,-1%,24*
C=CCOC(=O)C1=C(C)NC(=S)C(C#N)(CC=C)C1c1ccccc1Cl (configuration not stated),1.5µM*,-9,1.5µM*,8%,-1
CC(C)(C)c1cc(C(=O)NCCN2CCCC2)cc(C(C)(C)C)c1,?,-16,-19%,-2%,-2
Fc1ccc(/C=C2\CCCC3=C2Nc2ncnn2C3c2ccc(F)cc2)cc1 (configuration not stated),13µM*,-8,?,2%,-2
Fc1ccc(Cn2nnc(-c3ccc(CN4CCOCC4)cc3)n2)cc1,?,11,-11%,-6%,9
CC(C)C(=O)N1CCN(c2ccccc2NC(=O)Cc2ccc(Cl)cc2)CC1,13µM*,-15,-3%[5.75 µM],7%,-4
O=C(/C=C/c1ccccc1)NCc1cccnc1,14%,1,231%,3%,3
CN1CCN(C(=S)NC(=O)/C=C/c2ccccc2Cl)CC1,7%,27,15%,-4%,9
COc1ccc(/C=N/n2cc(-c3ccccc3)nc2N)cc1,?,43*,10µM*,-2%,28*
COCCn1c(=NC(=O)c2cccs2)sc2cc(NC(C)=O)ccc21,4%,-6,55%,-2%,-4
C[C@@H](C(=O)O)c1ccc(C(=O)c2ccccc2)s1,6%[12.8 µM],nt,-14%[12.8 µM],nt,nt
CCOC(=O)N1CCN(c2ncnc3c2cnn3-c2ccc(OC)cc2)CC1,-1%,5,-15%,5%,-1
COC(=O)c1c(N2C(=O)[C@H]3[C@@H](C2=O)[C@]2(C(=O)Nc4ccc(C)cc42)N2CCC[C@@H]32)sc(C)c1C,5%,26,?,0%,1
O=C(Cn1nc(Cl)nc1Cl)c1ccc([N+](=O)[O-])cc1,13µM*,3,2.9µM*,4%,10
O=C(CSc1nc2ccccc2o1)Nc1nccs1,118%,31,?,5%,28*
N=c1ncn(Cc2ccccc2)c2nc(SCCOc3ccccc3)[nH]c12,-1%,1,-21%,8%,-2
O=C(Cc1cccs1)Nc1ccc(NC(=O)c2ccco2)cc1,36%,60*,nt,-1%,24*
NC(=O)C1CCN(C(=S)NCCc2ccccc2)CC1,-2%,16,i,-5%,18*
O=C(N/N=C1\CCc2ccccc21)c1ccccc1Cl,120%,96*,132%,-9%,53*
CSc1cccc(NC(=O)c2cnn3ccccc23)c1,370%,76*,472%,-16%,45*
O=C1N=C2N(CCN3CCCCC3)c3ccccc3N2/C1=C\c1ccc([N+](=O)[O-])o1,-13%,-23,32%,-7%,-2
CCCNC(=O)[C@H](Cc1c[nH]c2ccccc12)NC(=O)c1ccccc1Cl,-18%,9,-17%,-3%,25*
COc1ccc(C(CC(=O)O)NC(=O)COc2cc(C)ccc2C)cc1OC (configuration not stated),-18%,-7,-69%,2%[11.5 µM],-8
Cc1c(C(=O)N2CCN(S(=O)(=O)c3ccccc3F)CC2)oc2c(Cl)cccc12,10µM*,nt,12µM*,nt,nt
SMILES,Pf growth 48h,Shiga inhibitor,Pf growth 96h,LmPK inhibitor,CHX counter
COC(=O)C1CN(C#N)N(c2ccc(Cl)cc2)C12c1ccccc1-c1ccccc12 (configuration not stated),3.3µM*,-15,18%,1%,-9
Cc1nn(-c2ccc(F)cc2)c(Cl)c1/C=N/NC(=O)c1cccs1,-63%,59*,?,4%,30*
c1ccc2[nH]c(CCCCc3nc4ccccc4[nH]3)nc2c1,?,12,23%,-7%,4
CC(SCC(=O)Nc1ccc(F)cc1)c1nc2ccccc2c(=O)[nH]1 (configuration not stated),?,-7,0%,-5%,1
Cn1cnnc1SCCOc1ccc(Cl)cc1,2%,88,-19%,-1%,15*
Cc1cc(C(=O)COc2cccc(-n3cnnn3)c2)c(C)n1-c1ccccc1,?,32,-4%,4%,16*
CCC/C=C1\CCCOC(C(=O)NCc2ccccc2)(C(F)(F)F)C1 (configuration not stated),nt,16,nt,nt,10
